# Rows were chosen to be rich in hits. Some 18% of all compounds tested hit in one or more screens of this group.
# TDP1 cell CPT: qHTS for Inhibitors of human tyrosyl-DNA phosphodiesterase 1 (TDP1): qHTS in cells in presence of CPT; chicken DT40 Tdp1-/-;hTDP1 cells + 20 nM CPT, ATP luminescence, 48 h; Potency, µM (titrated, usually from 46.2 µM), for inactives: at the highest dose activity change, negative = growth inhibition, hits mostly inhibitors; 420,000 tested, 12% active; note: potency is the fitted concentration of half-maximal effect; nearly all actives have a fitted effect of over 55% in size
#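 Chicken DT40 Tdp1-/- cells stably complemented with human TDP1 were seeded at 400 cells/well in medium containing 20 nM camptothecin, exposed to pin-transferred compounds, and grown at 37 °C for at least 48 hr. Viability was read as ATP luminescence.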
# TDP1 inh: qHTS Assay for Inhibitors of Tyrosyl-DNA Phosphodiesterase (TDP1). Potency, µM (top dose mostly 130 µM), for the others: at the top dose activity change, negative = inhibition, usual class: inhibitors. recombinant TDP1, AlphaScreen DNA substrate cleavage. Tyrosyl-DNA phosphodiesterase 1 (Homo sapiens), Q9NUW8. AID 485290, 2010. 350,000 tested, 0.28% active; note: potency is the fitted concentration of half-maximal effect; nearly all actives have a fitted effect of over 40% in size
# Target sequence (Q9NUW8 whole entry, looked up): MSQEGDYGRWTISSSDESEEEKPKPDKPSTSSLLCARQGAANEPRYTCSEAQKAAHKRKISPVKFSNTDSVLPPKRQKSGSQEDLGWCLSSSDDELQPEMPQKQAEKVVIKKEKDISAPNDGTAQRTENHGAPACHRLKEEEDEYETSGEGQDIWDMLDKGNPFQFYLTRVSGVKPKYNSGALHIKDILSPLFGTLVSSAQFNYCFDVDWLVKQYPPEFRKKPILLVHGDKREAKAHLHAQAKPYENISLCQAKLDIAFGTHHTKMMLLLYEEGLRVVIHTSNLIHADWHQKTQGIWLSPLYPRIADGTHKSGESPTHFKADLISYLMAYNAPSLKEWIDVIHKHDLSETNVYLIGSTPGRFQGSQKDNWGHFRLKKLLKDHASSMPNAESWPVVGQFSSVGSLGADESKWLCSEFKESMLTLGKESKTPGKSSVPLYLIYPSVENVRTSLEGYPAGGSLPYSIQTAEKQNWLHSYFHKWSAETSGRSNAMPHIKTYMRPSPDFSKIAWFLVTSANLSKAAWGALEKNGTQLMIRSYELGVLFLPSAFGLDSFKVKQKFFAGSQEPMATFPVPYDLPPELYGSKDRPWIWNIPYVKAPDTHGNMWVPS
#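 Compounds were preincubated with Tdp1 (1 nM final) for 15 min at room temperature before substrate (15 nM final) started a 5 min reaction; beads (10 ug/ml final) were then added for 10 min before AlphaScreen detection.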
# IL1B secr inh: qHTS for Inhibitors of Inflammasome Signaling: IL-1-beta AlphaLISA Primary Screen | activity change, % at 57.5 µM | 360,000 tested, 4.7% active | AID 743279, 2014 | THP-1 LPS/ATP IL-1B secretion, AlphaLISA, 16 h; stronger effect = lower value; in the data active = activity change below about -50%; inconclusive = mostly about -30% to -49%
#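 Secreted IL-1B measured by AlphaLISA bead assay after 16 h compound exposure of THP-1 cells; compounds (final up to 57.5 uM) added 1 h before LPS (250 ng/mL) and ATP (1.25 mM) stimulation; lower signal means less secretion.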
# CtBP-E1A inh: qHTS Assay for Inhibitors of the CtBP/E1A Interaction; CtBP / adenovirus E1A interaction (AlphaScreen); AlphaScreen GST-E1A/His-CtBP binding, 1536-well; stronger effect = lower value; activity change, % (concentration not given with the values); 340,000 tested, 0.49% active; AID 651724, 2012; in the data active = activity change below about -65%; inconclusive = mostly about -30% to -63%
#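 Homogeneous bead-based format: GST-tagged E1A captured on glutathione donor beads, His-tagged CtBP on nickel acceptor beads; compounds precede bead addition by 2 h at 37 °C.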
# Six1-Eya2 inh: qHTS Assay for Inhibitors of the Six1/Eya2 Interaction. Homeobox protein SIX1 (Homo sapiens) + Protein phosphatase EYA2 (Homo sapiens), …. AlphaScreen GST-Six1/His-Eya2 binding, biochemical; stronger effect = lower value. 360,000 tested, 0.56% active. AID 651725, 2012. activity change, % (no concentration beside the values); in the data active = activity change below about -65%; inconclusive = mostly about -30% to -63%
#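 Compounds are tested against tagged Six1 and Eya2 proteins bridged by glutathione donor and nickel acceptor beads; after a one-hour incubation at 37 °C without light, AlphaScreen emission is recorded.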
# DT40 TDP1 no CPT: qHTS for Inhibitors of human tyrosyl-DNA phosphodiesterase 1 (TDP1): qHTS in cells in absence of CPT. DT40 Tdp1-/- hTDP1 cells, no CPT, ATP luminescence, 48 h. Potency, µM (doses to about 46.2 µM), for the others: at the top dose activity change, negative = growth inhibition, most hits filed as inhibitors. 420,000 tested, 15% active; note: potency is the fitted concentration of half-maximal effect; nearly all actives have a fitted effect of over 55% in size
#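 Readout: luminescence from CellTiter-Glo after 30 min in the dark at RT. Cells: DT40 Tdp1-/- with stable hTDP1, 400/well. Exposure: compounds alone, ≥48 hr, 37 °C.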
# Numbers without * were called inactive; ? = inconclusive; / = no result given; ! = a repeat was not active; [ ] = remark or other dose. Unless noted, calls come from the whole dose curve; as a rule, active = well fitted curve in the direction sought with a large enough effect; inconclusive = small, poorly fitted or top-dose-only effect, or another doubt; inactive = no such curve, though single readings can be large; an effect the other way counts as inactive or inconclusive. % is set by controls: 0 for no effect and ±100 for the full control effect.
SMILES,TDP1 cell CPT,TDP1 inh,IL1B secr inh,CtBP-E1A inh,Six1-Eya2 inh,DT40 TDP1 no CPT
Cc1cc(=O)n2[nH]c(-c3ccc(Cl)cc3)cc2n1,18µM*,-3%,4,-10,-2,21µM*
O=C(O)c1cc2nc(-c3cccs3)cc(C(F)(F)F)n2n1,-24%,-2%,15,-13,?,-6%
Cc1cccc(Oc2ncnc3onc(C)c23)c1,2%,6%,27,-2,2,-14%
Cc1ccsc1C1C(C(=O)O)c2ccccc2C(=O)N1C (stereo unspecified),0%,6%,-5,7,0,-18%
Cc1ccc(OCCn2cc(/C=C(\C#N)C(=O)NCC3CCCO3)c3ccccc32)cc1C (stereo unspecified),13µM*,3%,-6,0,-11,7.3µM*
N#C/C(=C\c1ccc[nH]1)C(=O)Nc1ccccc1F,-12%,-2%,28,-2,1,0%
CC(C)C(NS(C)(=O)=O)c1nnc2n1CCN(Cc1ccnc3ccccc13)CC2 (stereo unspecified),?,/,/,/,/,-29%
COc1ccc(/C=N/Nc2cc(C)nc(NS(=O)(=O)c3ccc(C)cc3)n2)cc1,?,0%,-15,-11,-23,?
COC(=O)c1c[nH]c2c1-c1cc(C(=O)OCc3ccccc3)n(S(=O)(=O)c3ccc(C)cc3)c1C(=O)C2=O,0.58µM*,/,-17,-18,1,0.58µM*
COc1ccc(-c2nc3ccccc3o2)cc1NC(=O)COc1ccc(C(C)(C)C)cc1,?,-4%[12.3 µM],/,/,/,16µM*
COCCn1c(=NC(=O)CSC(C)=O)sc2cc(F)ccc21,21µM*,3%,-27,6,3,23µM*
CC1=CC(=O)C(C(C)C)=CC1=NC(=O)c1ccc(C)cc1,2.3µM*,2%,15,/,-2,2.1µM*
NC(=O)CCCn1c(C(=O)c2ccc(Cl)cc2)c2ccc([N+](=O)[O-])cc2[n+]1[O-],3.7µM*,3%,-10,-11,3,8.2µM*
CCN(CC)Cc1c(O)ccc2c(=O)c(-c3ccc4c(c3)OCCO4)coc12,3.3µM*,5%,1,-9,5,10µM*
CCCn1c(=O)c2c(ncn2C)n(CCC)c1=O,?,5%,-4,-14,6,3.7µM*
CC(=O)c1ccc(NC(=O)CCNS(=O)(=O)c2ccccc2F)cc1,-4%,/,7,2,-5,-26%
O=C(Nc1cccc(C(=O)O)c1)/C(=C/c1ccc([N+](=O)[O-])cc1)NC(=O)c1ccccc1,-5%,1%,-15,/,1,-7%
COc1cccc(C2=Nn3c(nnc3-c3cc(OC)ccc3OC)SC2)c1,/,11%,/,/,/,/
C=CCn1c(SCC(=O)c2c(N)n(C)c(=O)n(C)c2=O)nnc1-c1ccccc1F,-11%,5%,11,/,6,?
CCOC(=O)[C@]12CCC=C1N(Cc1ccc(Cl)cc1Cl)C(=O)[C@H](CC(=O)NCc1cccc3ccccc13)C2,?,/,-30,-1,-16,23µM*
CCN(CC)S(=O)(=O)c1ccc2oc(Nc3ccc(OC)cc3OC)nc2c1,?,0%,25,11,-16,18µM*
CCOC(=O)Nc1ccc2c(c1)N(C(=O)CCN1CCN(CCO)CC1)c1ccccc1S2,?,/,0,-5,-3,-14%
COc1ccc2cc(CN(CCCN3CCOCC3)Cc3nnnn3C3CCCCC3)c(=O)[nH]c2c1,-29%,1%,-11,0,-15,-7%
S=c1[nH]nc(COc2ccccc2)n1/N=C/c1ccc(Cl)cc1,33%,/,54,-6,-11,-19%
CCOC(=O)c1ccc(CN(Cc2ccc(C)cc2)S(=O)(=O)c2ccc(F)c(C(=O)Nc3ccc(C)c(F)c3)c2)cc1,-6%,-3%,/,/,/,-17%
SMILES,TDP1 cell CPT,TDP1 inh,IL1B secr inh,CtBP-E1A inh,Six1-Eya2 inh,DT40 TDP1 no CPT
Cc1ccc(Cc2cnc(NC(=O)C3=NCCN3)s2)cc1,/,-4%,/,/,/,/
Cc1c(C(=O)Nc2ccncc2)oc2ccccc12,21µM*,-7%,3,0,-1,21µM*
COc1ccc(C2c3cc4c(cc3OC(N3CCOCC3)C2C)OCO4)c(OC)c1 (stereo unspecified),5.2µM*,/,22,0,?,4.1µM*
COc1ccc(NC(=O)c2ccc(CN3CCc4ccccc4C3)cc2)cc1OC,?,3%,28,2,-14,-17%
CC1Sc2ccc(C(=O)NCc3ccccn3)cc2NC1=O (stereo unspecified),0.82µM*,2%,8,-15,-4,0.65µM*
COc1ccc(CNC(=O)C2CC(O)CN2C(=O)Nc2ccccc2)cc1 (stereo unspecified),2%,/,-3,-11,10,4%
Cc1ccccc1NC(=O)CSc1ccc(-c2cccs2)nn1,?,3%,/,/,/,23µM*
Cc1cc(=O)n2cccc(O)c2n1,3.7µM*,2%,-57*,/,?,4.6µM*
Cc1nc2ccccc2nc(=O)c1NNc1ccccc1,-30%,3%,0,1,2,?
COc1ccc(CNCC(O)(c2ccc(Cl)cc2)c2ccc(Cl)cc2)cc1,15µM*,-2%,-16,12,5,18µM*
CN(C)CCCNc1nc2cc(-c3cncnc3)sc2c(=O)n1C,-29%,/,-1,-9,-13,-27%
CC1CCN(c2nc3ccc(C(=O)NCc4ccc(Cl)cc4)cc3s2)CC1,?,3%,/,/,/,?
CC1S/C(=N/N=C2CCCCC2)NC1=O (stereo unspecified),2.9µM*,0%,18,-15,-7,10µM*
COC(=O)c1[nH]c2ccccc2c1NC(=O)CN1CCN(c2cccc(OC)c2)C(C)C1 (stereo unspecified),23µM*,11%,-11,-25,?,18µM*
Cc1cc(Cl)cc(Cl)c1OCC(=O)NCc1ccco1,?,3%,?,2,-6,18µM*
O=C(Cc1ccc([N+](=O)[O-])cc1)N/N=C/c1cccs1,-9%,3%,-20,6,-12,14%

# Source: PubChem BioAssay
